An excerpt weighted towards active compounds, which were near 3.3% of everything screened.
TLR9-MyD88 inh = TLR9-MyD88 interaction inhibition. CHO BLA complementation TLR9-MyD88, CCF4 FRET ratio. inhibition, % at 4.98 µM. hit rate 0.21% among 340,000. AID 504734;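 active = inhibition above the mean over all tested compounds plus 3 SD, cut at about 21% in these data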;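 note: 0% = DMSO only wells and 100% = clavulanate BLA inhibitor control wells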
PRMT1 FP inh = PRMT1 (human) inhibition, primary screen | Q99873 | recombinant PRMT1, activity-based probe fluorescence polarization | inhibition, % at 2.79 µM | hit rate 1.3% among 370,000;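 active = inhibition above about 21% made by adding two undisclosed values, limit read from the data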
NOD2 RIPK2 PPI = blocks binding of human NOD2 to RIPK2; inhibition, % at 4.98 µM; O43353; hit rate 0.38% among 360,000; CHO BLA complementation NOD2-RIPK2, CCF4 ratio; AID 624267; in the data active = inhibition above about 21%;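 note: 0% = vehicle only and 100% = reference blocker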
ABHD5 PLIN5 PPI = blocks binding of human ABHD5 to perilipin-5; Q00G26+Q8WTS1; Split G. princeps luciferase complementation, luminescence, 4 h; inhibition, % at 4 µM; hit rate 0.78% among 360,000;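 active = inhibition above the mean inhibition across every tested compound plus 3 SD, cut at about 22% in these data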;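 note: 0% = DMSO only wells and the 100% control is not disclosed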
Target sequence (Q00G26 whole entry, looked up): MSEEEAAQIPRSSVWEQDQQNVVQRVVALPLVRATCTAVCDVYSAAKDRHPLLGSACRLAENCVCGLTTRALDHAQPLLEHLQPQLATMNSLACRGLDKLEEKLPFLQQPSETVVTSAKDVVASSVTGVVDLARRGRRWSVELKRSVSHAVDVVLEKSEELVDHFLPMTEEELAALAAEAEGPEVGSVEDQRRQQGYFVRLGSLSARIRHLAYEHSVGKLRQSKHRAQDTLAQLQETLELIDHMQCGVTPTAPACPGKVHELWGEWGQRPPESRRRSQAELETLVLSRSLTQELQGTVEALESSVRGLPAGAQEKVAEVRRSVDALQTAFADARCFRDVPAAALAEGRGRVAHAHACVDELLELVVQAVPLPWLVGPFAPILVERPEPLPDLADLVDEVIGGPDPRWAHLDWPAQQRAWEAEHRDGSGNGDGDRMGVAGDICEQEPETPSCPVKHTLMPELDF
Target sequence (Q8WTS1 whole entry, looked up): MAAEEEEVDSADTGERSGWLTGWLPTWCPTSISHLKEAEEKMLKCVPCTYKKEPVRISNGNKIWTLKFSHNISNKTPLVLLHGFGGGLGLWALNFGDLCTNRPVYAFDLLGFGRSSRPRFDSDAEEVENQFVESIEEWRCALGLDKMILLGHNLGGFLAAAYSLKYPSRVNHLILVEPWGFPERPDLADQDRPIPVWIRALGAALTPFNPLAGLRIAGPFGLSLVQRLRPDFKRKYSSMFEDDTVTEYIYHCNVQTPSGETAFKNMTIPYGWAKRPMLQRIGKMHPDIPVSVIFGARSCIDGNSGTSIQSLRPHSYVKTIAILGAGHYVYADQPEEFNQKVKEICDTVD
TLR4-MyD88 BLA = TLR4-MyD88 interaction inhibition in cells. hit rate 0.18% among 200,000. AID 861. inhibition, % at 8.4 µM. HeLa CL3-4 TLR4/MyD88 BLA complementation, FRET ratio. O00206+Q99836; in the data active = inhibition above about 25%;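 note: 0% = vehicle and 100% = reference inhibitor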
rCAG binder = binds r(CAG) RNA repeats. r(CAG) RNA repeat, TO-PRO-1 dye displacement fluorescence. inhibition, % at 3 µM. hit rate 1.3% among 370,000;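 active = inhibition above the plate cutoff, the mean of all test compounds on that plate plus 3 SD, cut at about 35% in these data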;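 note: 0% = DMSO alone and 100% = 100 µM mitoxantrone as full dye displacement; higher means more dye released from RNA so lower well fluorescence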
rCAG binder conf = r(CAG) RNA repeat binding, confirmation. shares compounds with rCAG binder. TO-PRO-1 dye displacement fluorescence. inhibition, % at 3 µM. hit rate 70% among 4,300. AID 652065;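 active = inhibition above a per-plate cutoff, the mean inhibition of sample wells plus 3 SD, cut at about 35% in these data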;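 note: loss of TO-PRO-1 fluorescence as compound displaces dye from 1x1 AA loop RNA; 0% = DMSO only wells and 100% = 100 µM mitoxantrone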
dCAG dye counter = counter-screen for rCAG RNA binders: DNA CAG dye complex inhibitors; shares compounds with rCAG binder; AID 652068; d(CAG) DNA oligo TO-PRO-1 dye displacement, fluorescence; hit rate 94% among 4,300; inhibition, % at 3 µM;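 active = inhibition above its plate's cutoff, the mean test-well inhibition plus 3 SD, cut at about 4.8% in these data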;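 note: 0% = DNA dye mix with DMSO and 100% = 100 µM mitoxantrone; hits displace the dye from DNA and so lower well fluorescence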
* hit, by the source's call; . = not tested or not shown.

SMILES	TLR9-MyD88 inh	PRMT1 FP inh	NOD2 RIPK2 PPI	ABHD5 PLIN5 PPI	TLR4-MyD88 BLA	rCAG binder	rCAG binder conf	dCAG dye counter
O=C(Nc1ccncc1)Nc1cccc(C(F)(F)F)c1	-17	2	0	4	.	2	.	.
Cc1coc2c1C(=O)C(=O)c1c-2ccc2c1CCCC2(C)C	6	17	-4	-20	-24	43*	23	13*
O=C(C1=NN(c2ccccc2)C2C(=O)N(c3ccccc3)C(=O)C12)c1ccccc1 (centres undefined)	9	1	16	-7	22	6	.	.
COc1cc(C)ccc1OCc1cc(C(=O)N(C)CCCN2CCOCC2)no1	3	-3	-8	6	.	-1	.	.
O=C(CN1CCN(c2ccccc2)CC1)c1ccc2cc[nH]c2c1	3	6	-14	2	-11	4	.	.
CCN1C(=O)Cc2cc(S(=O)(=O)N3CCOCC3)ccc21	4	1	2	-8	-3	5	.	.
O=C(O)c1cccc(N2C(=O)c3ccc(Oc4ccc(Cl)cc4)cc3C2=O)c1	-2	-2	-3	0	8	44*	42*	9.9*
COc1ccc(-c2cc(-c3ccccc3)nc(SC(C)C(=O)O)c2C#N)cc1 (centres undefined)	-5	1	-6	-3	.	71*	76*	38*
CCn1c(=O)cc(N2CCN(c3cccc(C(F)(F)F)c3)CC2)[nH]c1=O	.	-1	.	.	.	.	.	.
N#Cc1c(SCC(=O)O)nc(N2CCCCC2)c2c1CCCC2	-4	-4	-10	5	-15	35*	27	7.1*
Cc1ccc(S(=O)(=O)N2[C@@H](c3ccc(C(C)C)cc3)C(C(=O)O)=C[C@H]2C(C)(C)C)cc1	5	3	-14	-4	.	69*	59*	23*
N#C/C(=N\Nc1ccc(Cl)c(Cl)c1)C(=O)C1CC1	.	-1	-22	5	.	52*	55*	17*
Cn1cccc([N+](=O)[O-])c1=O	-15	4	2	4	.	1	.	.
Cc1ccc(N2C(=O)/C(=C/c3ccco3)SC2=S)cc1	-9	11	5	-4	2	44*	10	5.7*
COc1ccc(S(=O)(=O)N(C)C)cc1NC(=O)CCNC(=O)c1ccco1	10	0	-8	7	.	3	.	.
O=[N+]([O-])c1ccc(O)c(/C=N/NC(=S)Nc2ccc(Cl)cc2Cl)c1	6	-2	2	-2	.	46*	89*	64*
COC(=O)Nc1ccc2c(c1)N(C(=O)CCN(C)C)c1ccccc1CC2	2	0	7	2	.	-4	.	.
O=C(CC(C(=O)O)c1ccc(Cl)cc1Cl)c1ccc(Cl)cc1 (centres undefined)	-1	-2	3	9	.	41*	21	4
O=C(CCCCN1CCCCC1)c1ccccc1	1	4	5	-3	.	-4	.	.
CCOC(=O)[C@]12CCC=C1N(CCC1=CCCCC1)C(=O)[C@H](CC(=O)NCc1cccs1)C2	.	3	3	-3	.	6	.	.
Clc1ccc(C#Cc2cccnc2)cc1	-6	-1	-9	5	.	2	.	.
O=C1C(C=Nc2ccccc2O)=C(O)c2ccccc21	7	3	-2	4	-19	13	.	.
O=C1CC(c2ccc(Cl)cc2)SC(N(c2ccccc2)c2ccccc2)=N1 (centres undefined)	10	2	-9	1	-10	10	.	.
COc1cccc([C@@H]2CC=C(C(=O)O)[C@H](c3ccccc3F)N2S(=O)(=O)c2ccc(C)cc2)c1	-6	-1	-7	-1	.	41*	37*	9.0*
Cc1cc(-c2ccc(C)c(S(=O)(=O)NCCc3ccc(S(N)(=O)=O)cc3)c2)on1	0	2	-6	-3	.	3	.	.
SMILES	TLR9-MyD88 inh	PRMT1 FP inh	NOD2 RIPK2 PPI	ABHD5 PLIN5 PPI	TLR4-MyD88 BLA	rCAG binder	rCAG binder conf	dCAG dye counter
C=CCn1c(CSCc2ccc(Cl)cc2Cl)nnc1SCC(=O)Nc1ccc(C(=O)O)cc1	6	-6	-9	0	.	36*	53*	16*
CC(C)C(Sc1nc(-c2ccccc2)cc(-c2ccccc2)c1C#N)C(=O)O (centres undefined)	0	0	-3	-4	-2	83*	86*	51*
O=C(Nc1ccc(S(=O)(=O)N2CCCC2)cc1)c1c(F)cccc1F	15	0	5	0	.	1	.	.
Cc1cccc2nc(CSc3ccc(Cl)cc3)cn12	-6	-3	1	2	9	-5	.	.
Cc1ccc(S(=O)(=O)Oc2ccc(C3C4=C(CCCC4=O)N(CCC(=O)O)C4=C3C(=O)CCC4)cc2Cl)cc1	5	8	0	-5	-13	36*	37*	11*
CO[C@H]1C=CO[C@@]2(C)Oc3c(C)c(O)c4c(O)c(c(C=NN5CCN(C)CC5)c(O)c4c3C2=O)NC(=O)C(C)=CC=C[C@H](C)[C@H](O)[C@@H](C)[C@@H](O)[C@@H](C)[C@H](OC(C)=O)[C@@H]1C	12	8	8	-12	5	78*	79*	49*
O=C(O)C/C(=C\c1cccc(NC(=O)c2ccccc2Cl)c1)c1nc2ccccc2s1	1	4	-4	2	.	54*	57*	24*
C=CCOc1ccc(/C=C2/C(=N)N3N=C(CC(=O)N4CCCC4)SC3=NC2=O)cc1OC	-2	-2	2	-5	.	19	.	.
Cc1ccc(C2=CC(c3ccccc3)n3ncnc3N2)c(C)c1 (centres undefined)	-7	3	-9	-3	.	-4	.	.
COc1ccc(Cl)cc1C(=O)NCCc1ccc(S(=O)(=O)NC(=O)NC2CCCCC2)cc1	7	-6	-5	-7	-6	41*	31	8.0*
Cc1cc(/C=C2\SC(=S)NC2=O)c(C)n1-c1cccc(O)c1	-3	1	1	5	.	52*	35*	14*
CCC(NC(=O)Cc1c(C)c2ccc(OC)c(C)c2oc1=O)C(=O)NC(Cc1ccc(Cl)cc1)C(=O)O (centres undefined)	-3	-2	-4	-2	.	36*	41*	8.8*
O=C(CSc1nnnn1-c1ccc(Cl)cc1)NC1CCS(=O)(=O)C1 (centres undefined)	-7	-2	-6	-26	.	2	.	.
Cc1cc(-c2nc3cccnc3s2)ccc1NS(=O)(=O)c1cccs1	-6	-1	-18	-1	-8	50*	37*	11*

Bioassay records (PubChem)
